Compound activity: PubChem, National Center for Advancing Translational Sciences (NCATS)
This is a sample that favours compounds with a hit; in the whole collection about 3.1% have one here.
TR SRC2 fluor cs – alters Texas Red total fluorescence, flagging assay interference; AID 1479; TRb/SRC2 Texas Red total fluorescence interference; 280,000 tested, 0.29% active; Potency, µM (series often up to 106 µM), for inactives: top-dose fluorescence change, negative = quenching; active means well fitted curve in either direction with a large enough effect; inconclusive means small, poorly fitted or top-dose-only effect
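Flags fluorescent or light-absorbing compounds by total fluorescence, S + 2P, at 555 nm excitation and 632 nm emission. Mixture: 20 nM Texas Red SRC2 peptide, 0.6 uM human TRb LBD, 1 uM T3, 5% DMSO; compound exposure 5 h at ambient temperature.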
Tau fluor counter – counter-screen for tau fibril formation inhibitors. tau K18 P301L Alexa594 fluorescence, heparin fibrillization. Potency, µM (highest dose often 57.7 µM), without a hit: at the top dose activity change, negative = decrease. 280,000 tested, 0.93% active; further: nearly all actives have a fitted effect of over 55% in size
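Human tau K18 P301L (15 uM unlabeled, 0.24 uM Alexa 594-labeled) in 100 mM sodium acetate pH 7 with 20 uM heparin, 6 hr at 37 C. ThT 30 uM added, 1 hr ambient; Alexa 594 FP and total fluorescence read at 555/632 nm.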
Tau fibril FP – blocks human tau fibril formation measured by polarization; P10636; K18 P301L tau heparin fibrillization, Alexa594 FP, 6 h; Potency, µM (series often up to 57.7 µM), for inactives: at the highest dose activity, negative = inhibition, usual class: inhibitors; 280,000 tested, 0.39% active; AID 1468; further: nearly all actives have a fitted effect of over 55% in size
Target sequence (P10636 561-689 P618L limits assumed): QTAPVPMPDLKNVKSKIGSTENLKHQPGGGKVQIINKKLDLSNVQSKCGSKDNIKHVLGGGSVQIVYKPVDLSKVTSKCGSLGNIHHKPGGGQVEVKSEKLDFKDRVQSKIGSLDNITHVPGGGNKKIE
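Recombinant K18 P301L […], labeled with Alexa 594 at 0.24 uM over 15 uM unlabeled; heparin inducer 20 uM final; 37 C, 6 hr; FP endpoint.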
Tau ThT inhib – inhibitors of human tau fibril formation, thioflavin T binding. P10636. 270,000 tested, 2.1% active. Potency, µM (doses to about 57.4 µM), without a hit: top-dose activity, negative = inhibition, most hits filed as inhibitors. recombinant tau K18 P301L (four-repeat tau fragment), heparin-induced fibrillization, ThT fluorescence; further: nearly all actives have a fitted effect of over 55% in size
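Recombinant human tau K18 fragment […] carrying P301L, 15 uM unlabeled plus 0.24 uM Alexa 594-labeled, was fibrillized with 20 uM heparin in 100 mM sodium acetate pH 7 for 6 hr at 37 C; 30 uM ThT fluorescence read after 1 hr.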
TRb SRC2 PPI – disrupts binding of human TR beta to SRC2 | P10828 | TRbeta-SRC2 peptide binding, fluorescence polarization; receptor liganded with 1 µM T3 | Potency, µM (top dose mostly 106 µM), inactives show at the top dose activity change, negative = inhibition, usual class: inhibitors | 280,000 tested, 0.065% active;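 further: plate controls were bound peptide for no effect and peptide without receptor for full effect; nearly all actives have a fitted effect of over 50% in size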
Target sequence (P10828 whole entry, looked up): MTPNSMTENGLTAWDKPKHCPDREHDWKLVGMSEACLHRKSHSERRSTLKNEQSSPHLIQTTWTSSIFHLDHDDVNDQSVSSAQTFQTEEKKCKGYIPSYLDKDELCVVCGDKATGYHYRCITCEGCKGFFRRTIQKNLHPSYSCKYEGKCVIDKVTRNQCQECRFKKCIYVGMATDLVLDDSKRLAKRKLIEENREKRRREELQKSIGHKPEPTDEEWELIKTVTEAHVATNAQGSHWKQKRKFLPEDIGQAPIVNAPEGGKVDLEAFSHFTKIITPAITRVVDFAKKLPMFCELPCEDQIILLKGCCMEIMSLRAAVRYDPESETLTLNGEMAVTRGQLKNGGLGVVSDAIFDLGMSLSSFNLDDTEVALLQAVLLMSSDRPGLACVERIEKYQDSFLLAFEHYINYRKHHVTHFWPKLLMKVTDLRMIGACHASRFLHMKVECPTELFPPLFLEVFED
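Human TRb LBD (0.6 uM) plus Texas Red-labeled SRC2 peptide (20 nM), 1uM T3, 5% DMSO, 5 hr at ambient temperature. Decreased polarization (555/632 nm) flags inhibition; data normalized to free and bound peptide controls.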
An asterisk follows results filed as active; ? = inconclusive; . = not tested or not shown; [ ] = dose if it differs, or a comment. Unless noted, the call rests on the fitted dose curve; in most records, active means well fitted curve in the direction sought with a large enough effect; inconclusive means small, poorly fitted or top-dose-only effect, or another doubt; inactive means no such curve, though single readings can be large; an effect the other way counts as inactive or inconclusive. Unless noted, on the % scale 0 is the no-effect control and ±100 the full control effect; potency means the concentration at half of the fitted maximal effect.

SMILES	TR SRC2 fluor cs	Tau fluor counter	Tau fibril FP	Tau ThT inhib	TRb SRC2 PPI
COc1ccc(C2=C(C)C(=O)N(Cc3ccc(C(=O)NCc4ccc(C)cc4)cc3)S2(=O)=O)cc1	0%	-3%	3%	4%	2%
Cc1ccc(/C=C/C(=O)Nc2ccc3nc(N4CCC(C)CC4)cc(C)c3c2)cc1	-2%	6.3µM*[quencher]	0%	2.5µM*	7%
CN(C)c1ccc(/C=N/N2C(=S)SC(C)(C)C2N(O)C(=O)Nc2ccc([N+](=O)[O-])cc2)cc1 (stereo not given)	0%	11µM*[quencher]	6%	18µM*	9%
S=C(NCCC(c1ccccc1)c1ccccc1)Nc1ccccc1Cl	1%	?	?	14%	-10%
O=C(c1ccc(N2CCCCC2)c([N+](=O)[O-])c1)N1CCN(c2ccccn2)CC1	1%	-7%	8%	?	1%
COc1ccc(OC)c(NC(=O)CN2C(=O)CCc3cc(S(=O)(=O)N4CCCCC4)ccc32)c1	-2%	-20%	7%	-8%	1%
Fc1ccccc1C1=NC(c2ccc(C(F)(F)F)cc2)=Nc2ccccc2N1	0%	-13%	-7%	5%	4%
CC1CCCCN1C(=O)Cn1cc(C=O)c2ccccc21 (stereo not given)	0%	4%	3%	3%	3%
CN(CC(=O)Nc1cccc(Cl)c1)S(=O)(=O)c1ccc2[nH]c3c(c2c1)CCCC3	3%	14µM*[quencher]	-10%	-8%	0%
Cc1ccc2c(c1)c1c(c(=O)n(-c3ccccc3C)c(=O)n1Cc1ccccc1F)n2C	0%	3%	-7%	7%	-1%
O=c1cc(-c2ccc(Cl)c(Cl)c2)[nH][nH]1	-4%	?	?	3.2µM*	-14%
CCCCN1CCCC1C(=O)Nc1c(C)cc(C)cc1C (stereo not given)	-3%	.	.	.	6%
CCN(CC)S(=O)(=O)c1cccc(NC(=O)C2SC(=Nc3ccc(C)cc3C)C(C(=O)NC(C)COC)=C2N)c1 (stereo not given)	0%	25µM*[quencher]	0%	-14%	-13%
Cc1cccc2cc(C(c3nnnn3CC3CCCO3)N3CCc4ccccc4C3)c(=O)[nH]c12 (stereo not given)	3%	-1%	-4%	?	3%
CCc1ccc(-n2cnc3cc(C(=O)NCc4ccc(C)cc4)ccc32)cc1	0%	-20%	7%	-13%	2%
N#Cc1ccc(/C=N/NC(=O)c2cc(-c3cccs3)nc3ccccc23)cc1	10%	?	?	-11%	10%
Cc1ccc(NNS(=O)(=O)c2ccc(C)cc2)cc1	-1%	-16%	?	20µM*	0%
Cc1ccc2nc(N3CCC(C(=O)N4CCN(c5cccc(Cl)c5)CC4)CC3)[nH]c2c1	-1%	?	13%	?	-1%
CN1C(=O)C2(c3ccccc31)N(c1cccc(F)c1)C(=O)CS2(=O)=O (stereo not given)	4%	-9%	-10%	-11%	5%
N=C1/C(=C\c2ccc(SCc3ccco3)o2)C(=O)N=C2SC=NN12	?	-8%	-7%	6.3µM*	-6%
CCCOC(=O)c1cccc(NC(=O)CSc2nnc3cc(C)c4ccccc4n23)c1	2.8µM*[quencher]	-3%	-4%	3%	-20%
CC(C)(C)C1C/C(=C/c2ccccn2)C(=O)/C(=C/c2ccccn2)C1 (stereo not given)	-1%	-25%	?	11µM*	-7%
CC(Sc1nnc(NC2CCCCC2)s1)C(=O)Nc1ccc2c(c1)C(=O)c1ccccc1C2=O (stereo not given)	-1%	16µM*[quencher]	14%	?	8%
CC(=O)Nc1ccc(C(=O)Nc2ccc3c(c2)N(C2CCCC2)C(=O)c2ccccc2S3)cc1	-4%	?	13µM*	13%	-8%
O=C(Cc1ccccc1)Nn1c(O)c(/C=C2\C=Nc3ccccc32)sc1=S	-4%	7.9µM*[quencher]	?	2.5µM*	4%
SMILES	TR SRC2 fluor cs	Tau fluor counter	Tau fibril FP	Tau ThT inhib	TRb SRC2 PPI
C=C(C)COc1ccc(-c2n[nH]c(C)c2-c2ccc(OC)cc2)c(O)c1	0%	25µM*[quencher]	?	-19%	-1%
CCc1oc2ccccc2c1C(=O)c1cc(I)c(O)c(I)c1	-15%	.	.	.	15%
CC(C)=CCc1c(O)cc2occ(-c3ccc4c(c3)OCO4)c(=O)c2c1O	0%	?	8.9µM*	-16%	10%
NC(=S)N=Nc1c(O)[nH]c2c(Br)cc(Br)cc12	0%	-18%	16%	7.9µM*	4%
CCOC(=O)CC(NS(=O)(=O)c1ccc2[nH]c3c(c2c1)CCCC3)c1ccccc1Cl (stereo not given)	?	?	20%	-11%	1%
COc1cc2c(cc1OC)n(Cc1ccc([N+](=O)[O-])cc1)c(=O)n1nc(-c3ccccc3)nc21	-3%	-15%	-10%	3%	-3%
COc1ccc(-c2[nH]c(-c3ccccc3)nc2SCC(=O)NC2CCCC2)cc1	-4%	25µM*[quencher]	?	?	1%
Cn1cnnc1SCC(=O)c1cc2ccccc2oc1=O	-3%	?	?	28µM*	6%
CCOC(=O)Cc1csc(NC(=O)c2cccnc2)n1	-6%	-1%	-8%	-8%	-13%
CCS(=O)(=O)c1ccc2oc(Nc3ccc(C(C)C)cc3)nc2c1	-10%	?	?	40µM*	0%
CC1=C(c2ccc(C)c(C)c2)S(=O)(=O)N=C1N1CCC(C(=O)NC(C)c2ccccc2)CC1 (stereo not given)	0%	-3%	8%	-2%	2%
COC(=O)c1ccc2c(c1)C(C)(C)C(/C=C/c1ccccc1O)=[N+]2C	20µM*[fluorescent]	25µM*[fluorescent]	?	10µM*	20µM*
CC(=O)OCC(NC(=O)C(COCc1ccccc1)NC(=O)OC(C)(C)C)C1OC(n2cc(F)c(=O)[nH]c2=O)C(OC(C)=O)C1OC(C)=O (stereo not given)	-2%	.	.	.	-1%
[O-]/[N+](=C\c1ccncc1)c1ccc(Br)cc1	1%	-25%	?	32µM*	0%
CN1C(=O)CSc2ccc(NC(=O)NCCC3=CCCCC3)cc21	-2%	14µM*[quencher]	?	-27%	4%
CC1=C/C(=C/N(C)c2ccccc2)C(=O)S1	4%	-23%	?	20µM*	-8%
CCc1ccc(S(=O)(=O)c2cn(Cc3ccccc3F)c3cc(OC)c(OC)cc3c2=O)cc1	-1%	-13%	-9%	-7%	-7%
COc1ccccc1CCNC(=O)Cc1ccc(NC(=O)N2CCSc3ncccc32)cc1	0%	-2%	-7%	1%	-3%
O=[N+]([O-])c1ccccc1NC(=S)N/N=C/c1ccc(O)c(O)c1	-13%	?	2%	5.6µM*	1%
CCOC(=O)CC(NS(=O)(=O)c1cc(-c2cc(C)no2)ccc1C)c1ccc(C)cc1 (stereo not given)	-1%	-26%	15%	-10%	0%
O=C(NC(=S)Nc1ccccc1)c1csnn1	-7%	-12%	?	10µM*	-6%
COc1ccc([N+](=O)[O-])cc1NC(=O)COC(=O)Cc1cc(OC)c(OC)c(OC)c1	4%	6%	12%	11%	10%
Cc1ccc(/C=C2\SC(=S)N(C3CCS(=O)(=O)C3)C2=O)cc1 (stereo not given)	0%	-16%	?	?	-6%
CC(=O)Nc1cccc(C(=O)/C=C/c2ccc(N(C)C)cc2)c1	-11%	16µM*[quencher]	0%	25µM*	8%
